These results are taken from PubChem BioAssay AID588397 (National Center for Advancing Translational Sciences (NCATS), 2011).

Molecules are shown by their SMILES. Screen size: about 1,300 compounds; about 1,000 (77%) were called active. About 7% were inconclusive and are not listed. The call rests on the fitted dose curve; in most records, active means well fitted inhibition curve with a large enough effect; inconclusive means small, poorly fitted or top-dose-only effect; inactive means no such curve, though single readings can be large or run the other way. The set was probably picked from earlier hits. The list shows a part of the results.
Potency means the concentration at half of the fitted maximal effect.

The experiment can be described thus: qHTS of small molecules that selectively kill Giardia lamblia: Hit Validation.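 Further: viability measured as ATP content by luminescence so killing lowers signal; nearly all actives have a fitted effect of over 65% in size.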 Particulars: Giardia lamblia trophozoite viability, dose-response; series mostly up to 38.3 µM. The method, boiled down:
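Compounds were tested on trophozoites seeded at 100 cells/well and held 48 hrs at 37 deg C anaerobically. An ATP-based luminescent kit measured the remaining live cells.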
As for `COC(=O)c1ccc2cc(OC)cc([N+](=O)[O-])c2n1`, the Potency is 5.79 µM (active).
Then `CN(C)c1ccc(/C=C/c2ccc3ccccc3n2)cc1`, with 0.46 µM (active); and `Cc1ccc(CNC(=O)c2cc(-c3ccccc3C)n(CC3CC(c4cccc([N+](=O)[O-])c4)=NO3)n2)cc1` (stereo not given), with 2.9 µM (active); and `O=c1c2c(-c3ccccc3)csc2ncn1/N=C/c1ccc(O)c([N+](=O)[O-])c1`, with 2.9 µM (active).
The entry for `Cc1onc(-c2ccccc2Cl)c1C(=O)NNC(=O)c1ccc(F)cc1` is “inactive”; for `CC(=O)c1c(C)n([O-])c2cc(F)c(F)cc2[n+]1=O` it is 4.1 µM (active); for `O=C(O)c1cc(Cl)c(Cl)cc1C(=O)N1CCCC1` it is “inactive”.
`Cc1ncc([N+](=O)[O-])n1CCOC(=O)NC(Nc1ccc(F)cc1)C(Cl)(Cl)Cl` (stereo not given): the Potency is 0.46 µM (active).
`Cc1cc(=O)oc2cc(O)c(N=Nc3ccccc3)cc12`: the Potency was 1.03 µM (active).
On to `Cc1ccc(CNC(=O)c2ccc([N+](=O)[O-])o2)cc1`, for which the Potency was 1.83 µM (active).
As to `COc1ccccc1-n1cc2c([N+](=O)[O-])cc([N+](=O)[O-])cc2n1`, the Potency is 1.63 µM (active).
As to `CC(C)(C)c1cc(C(=O)N/N=C/c2ccc([N+](=O)[O-])s2)n[nH]1`, the Potency was 3.65 µM (active).
As for `O=C(NCCO)c1ccc2c3n(nc2c1)-c1ccccc1CO3`, the Potency was 3.26 µM (active).
Then `CC1CCN(c2ccc(NC(=O)c3ccc([N+](=O)[O-])o3)cc2)CC1`, with 1.16 µM (active).
Then `O=C(/C=C/c1ccc([N+](=O)[O-])s1)N1CCCCC1`, with 1.45 µM (active); and `Cc1ccc(-c2cc(C(=O)N/N=C/c3ccc([N+](=O)[O-])o3)c3ccccc3n2)o1`, with 1.03 µM (active).
`O=[N+]([O-])c1ccc(/C=[N+](\[O-])[C@@H]2CCCC[C@@H]2/[N+]([O-])=C/c2ccc([N+](=O)[O-])o2)o1`: the Potency was 0.65 µM (active).
Then `Cc1ccc2nccnc2c1`, with 1.3 µM (active).
Then `Cc1oc2c(c1C(=O)N1CCOCC1)C(=O)c1ccccc1C2=O`, with 3.26 µM (active); and `Cc1ccc(S(=O)(=O)N2CCN(C(=O)COc3ccc(C)nc3[N+](=O)[O-])CC2)c(C)c1`, with 4.1 µM (active).
Then `NC(=S)NN=C1CCCCCCCC1`, with 23.1 µM (active).
As to `Cn1nc([N+](=O)[O-])nc1N1CCOCC1`, the Potency was 0.326 µM (active).
On to `[O-][n+]1c2ccccc2c2n1CCCN=C2c1ccc(Cl)cc1`, for which the Potency was 1.3 µM (active).
Then `Cc1cc(C(=O)COc2cccnc2[N+](=O)[O-])c(C)n1-c1ccccc1F`, with 1.16 µM (active); and `O=C(Nc1cccnc1)c1ccc([N+](=O)[O-])s1`, with 2.05 µM (active).
Take `COc1ccc(C(C)=O)cc1COc1cccnc1[N+](=O)[O-]`: the Potency was 6.5 µM (active).
For `O=C(Nc1ccc(C(=O)O)cc1)/C(=C\C=C\c1ccccc1)NC(=O)c1ccccc1Cl`, the Potency is 6.5 µM (active).
In the case of `Cc1ncc([N+](=O)[O-])n1CCOC(=O)Nc1ccc([N+](=O)[O-])cc1`, the Potency was 0.146 µM (active).
The entry for `COc1ccc(CN2C(=O)C(CC(C)C)Nc3ncnc(N4CCCCC4)c32)cc1` (stereo not given) is “inactive”; for `O=C(Nc1ccccc1)Nc1ncc([N+](=O)[O-])s1` it is 4.1 µM (active).
For `COc1ccc(C(=O)Nc2ccc(C)cn2)c(OC)c1`, the Potency was 0.579 µM (active).
As for `COc1ccc(-n2nc([N+](=O)[O-])c(=NCCC3=CCCCC3)n2O)cc1`, the Potency is 4.1 µM (active).
With `O=C(NN(c1ccccc1)c1ccccc1)c1ccc([N+](=O)[O-])o1`, the Potency is 1.83 µM (active).
Then `COc1ccc(CNc2ccc([N+](=O)[O-])cn2)cc1`, with 7.29 µM (active).
Then `CN(C(=O)OC(C)(C)C)c1ccc(-c2nc3ccccc3s2)cc1`, with 1.83 µM (active).
Then `CC(=O)NCCNC(=O)c1ccc(CSc2ccc(Cl)cc2)cc1`, with “inactive”; and `c1cc(-c2cc3cc(N4CCOCC4)ccc3o2)cs1`, with 2.05 µM (active).
With `Cc1nc2c(nc1C)C(=O)c1ccccc1C2=O`, the Potency is 3.26 µM (active).
The figure for `O=[N+]([O-])/C(Cl)=C(/NCCO)C(Cl)=C(Cl)Cl` is 0.259 µM (active).
As for `O=[N+]([O-])c1ccc(CSc2nnc(-c3cnccn3)o2)cc1`, the Potency is 2.31 µM (active).
Regarding `CN(C)c1cc(NC(=O)CNC(C)(C)CC(C)(C)C)c2ccccc2n1`, the Potency is 1.03 µM (active).
The figure for `CCN(CC)/[N+]([O-])=N/Oc1ccc([N+](=O)[O-])cc1[N+](=O)[O-]` is 4.1 µM (active); for `CCCC(=O)NC(=S)NNC(=O)c1ccc([N+](=O)[O-])cc1` it is 0.41 µM (active); for `CC(C)(C)C(=O)N1CCN(c2ccc(NC(=O)c3ccc([N+](=O)[O-])o3)cc2)CC1` it is 1.45 µM (active).
Then `Cc1cc(C(=O)CCC(=O)NC(C)c2ccc(S(N)(=O)=O)cc2)c(C)s1` (stereo not given), with “inactive”.
For the compound `CC(C)(C)[C@H](N)C(=O)N[C@H]1CCC2C3CC=C4C[C@@H](O)CC[C@]4(C)C3CC[C@@]21C` (stereo not given in full), the Potency is 2.9 µM (active).
The figure for `Cc1ccc(S(=O)(=O)Nc2ccc(C(OC(=O)c3ccccc3[N+](=O)[O-])(C(F)(F)F)C(F)(F)F)cc2)cc1` is 3.65 µM (active); for `CCN1CCN(c2ccc(NC(=O)c3ccc([N+](=O)[O-])o3)cc2Cl)CC1` it is 0.729 µM (active); for `O=C1C[C@@H](c2ccc(O[C@@H]3O[C@H](CO)[C@@H](O)[C@H](O)[C@H]3O)cc2)Oc2cc(O)ccc21` it is “inactive”.
Then `O=C(N/N=C/c1ccc([N+](=O)[O-])o1)c1cc(-c2cccc(Br)c2)nc2ccccc12`, with 1.16 µM (active); and `O=C(N/N=C/c1ccc([N+](=O)[O-])o1)c1ccccc1-n1cccc1`, with 1.16 µM (active); and `NC(=O)c1c(NC(=O)c2ccc([N+](=O)[O-])o2)sc2c1CCCC2`, with 0.65 µM (active).
As to `Cc1ccc(/C=C/C(=O)NCC2COc3ccccc3O2)o1` (stereo not given), the Potency result was “inactive”.
The figure for `O=S(=O)(Nc1cc(Sc2cccc3cccnc23)c(O)c2ccccc12)c1ccc(F)cc1` is 11.6 µM (active).
Consider `CCc1ccc(C(=O)Nc2nc3ccccc3[nH]2)cc1`, for which the Potency is 0.46 µM (active).
On to `COc1ccc(C(=O)COC(=O)c2ccccc2NS(=O)(=O)c2ccc(O)c([N+](=O)[O-])c2)cc1`, for which the Potency is 1.45 µM (active).
Then `O=[N+]([O-])C(/C=C(\Cl)[N+](=O)[O-])=C(N1CCCCC1)N1CCCCC1`, with 0.516 µM (active).
The figure for `O=[N+]([O-])c1ccc(NCc2ccccc2N2CCC(CO)CC2)nc1` is 1.45 µM (active); for `Cc1cccnc1NC(=O)c1ccc([N+](=O)[O-])o1` it is 0.918 µM (active); for `Cc1cc(N/N=C/c2ccc([N+](=O)[O-])o2)nc2ccccc12` it is 1.83 µM (active).
As for `Cc1ccc(-c2[nH][nH]c(=O)c(=O)c2N=Nc2ccccc2)cc1`, the Potency was 1.3 µM (active).
Regarding `O=[n+]1c2c(n([O-])c3cc(Br)ccc31)CCCC2`, the Potency was 2.31 µM (active).
The figure for `COc1ccc(S(=O)(=O)N2CCN(C(=O)c3ccc([N+](=O)[O-])o3)CC2)cc1` is 1.3 µM (active).
Then `CCOP(=O)(OCC)c1cccc(P(=O)(c2ccccc2)c2ccccc2)c1O`, with “inactive”; and `Nc1ccc[n+](CC(=O)c2ccc(F)cc2)c1`, with 2.31 µM (active); and `N=NC(=O)c1ccccc1Nc1c(O)[nH]c2ccccc12`, with 1.03 µM (active).
In the case of `CC(=O)c1c(C)[nH]c(C(=O)OCC(=O)Nc2cc(Cl)ccc2[N+](=O)[O-])c1C`, the Potency was 2.31 µM (active).
The figure for `O=C(Nc1cccc2ccccc12)c1ccc([N+](=O)[O-])s1` is 2.05 µM (active).
The entry for `Cc1c(NC(=O)c2cc(-c3ccc(Cl)c(Cl)c3)on2)c(=O)n(-c2ccccc2)n1C` is “inactive”; for `Cc1cc(NC(=O)c2ccc3c(c2)OCCO3)no1` it is 1.16 µM (active); for `CC(=O)c1c(C)n([O-])c2cc(C)ccc2[n+]1=O` it is 0.818 µM (active).
Take `CCCc1nc2c(=O)n(C)c(=O)nc-2n(C)n1`: the Potency was 0.326 µM (active).
With `Cc1c[n+]([O-])ccc1[N+](=O)[O-]`, the Potency is 1.3 µM (active).
Then `O=C1c2ccccc2C(=O)C1c1cc2ccccc2cn1`, with 1.45 µM (active); and `CC1CCCCC1NC(=O)COc1cccnc1[N+](=O)[O-]` (stereo not given), with 2.31 µM (active).
Then `Cc1c[nH]c(=O)c([N+](=O)[O-])c1`, with 8.18 µM (active); and `O=C(Nc1nc(-c2cccs2)cs1)c1ccc([N+](=O)[O-])o1`, with 0.65 µM (active).
In the case of `CCNc1nc(NCC)nc(N/N=C/c2ccc([N+](=O)[O-])o2)n1`, the Potency was 2.59 µM (active).
For `NC(=O)c1ccc(Nc2ccc([N+](=O)[O-])cc2[N+](=O)[O-])cc1`, the Potency is 2.9 µM (active).
For the compound `O=C(CCS(=O)(=O)Cc1ccccc1)Nc1ncc([N+](=O)[O-])s1`, the Potency was 0.65 µM (active).
As to `O=C1/C(=C/c2ccc(O)c([N+](=O)[O-])c2)SC(=S)N1Cc1ccccc1`, the Potency is 1.45 µM (active).
The figure for `Cc1cc(C)cc(N=c2c([N+](=O)[O-])nn(-c3ccc4c(c3)OCCO4)n2O)c1` is 0.729 µM (active); for `O=C(COc1cccnc1[N+](=O)[O-])Nc1ccc2c(c1)OC(F)(F)O2` it is 5.79 µM (active); for `CCOc1ccccc1C(=O)Nc1ccc2nc(N3CCN(c4ncccn4)CC3)cc(C)c2c1` it is 3.26 µM (active).
Then `CCNc1nc(NCC)nc(-n2nc(C)cc2C)n1`, with “inactive”; and `O=C(NN1C(=O)c2ccccc2NC1c1ccc([N+](=O)[O-])o1)c1ccccc1` (stereo not given), with 1.03 µM (active); and `Cc1ccc(S(=O)(=O)CC(=O)Nc2ccc(F)c(F)c2F)cc1`, with “inactive”.
Then `O=C(Nc1ccc(N2CCCC2)c(Cl)c1)c1ccc([N+](=O)[O-])o1`, with 1.83 µM (active).
For the compound `CN(Cc1cccc(Cl)c1)C(=O)C1CCC(=O)N(C2CC2)C1` (stereo not given), the Potency result is “inactive”.
Turning to `COc1ccc(C(=O)c2c3ccc([N+](=O)[O-])cc3[n+]([O-])n2CCCN)cc1`, the Potency was 7.29 µM (active).
